{"source": "PubChem BioAssay AID2284366", "about": "(EPA ToxCast)", "note": "Inconclusive results are not listed. Activity calls are given as the source filed them. How the source made its calls: active means hit-call score of the fitted dose curve at least 0.9, where 1 is the maximum; inconclusive means response in the unintended direction; inactive means score below 0.9."}
{"test_system": "zebrafish Peroxisome Proliferator-activated Receptor gamma (PPARg), gene 557037", "assay": "ATG_zfPPARg_EcoTox2: Attagene TRANS-FACTORIAL EcoTox-2 HepG2 Assay for zebrafish Peroxisome Proliferator-activated Receptor gamma (PPARg)", "description": "ATG_EcoTox2 is a cell-based, multiplexed assay created by modifying the existing Attagene TRANS-FACTORIAL system to include a panel of nuclear receptors from some or all the following species: human (Homo sapiens), african clawed frog (Xenopus laevis), rainbow trout (Oncorhynchus mykiss), japanese medaka (Oryzias latipes), and zebrafish (Danio rerio). The ECOTOX2-FACTORIAL format uses HepG2, a human liver cell line, with measurements taken at 24 hours after chemical dosing in a 24-well plate. ATG_zfPPARg_EcoTox2 is one of 29 assay components calculated in the ATG_EcoTox2 assay. It is designed to make measurements of mRNA induction, a form of inducible reporter, as detected with fluorescence intensity signals by Reverse transcription polymerase chain reaction (RT-PCR) and Capillary electrophoresis technology.The assay endpoint ATG_zfPPARg_EcoTox2 was analyzed in the positive analysis fitting direction relative to DMSO as the negative control and baseline of activity. Using a type of inducible reporter, measures of mRNA for gain-of-signal activity can be used to understand the reporter gene at the transcription factor-level as they relate to the gene PPARg. Furthermore, this assay endpoint can be referred to as a primary readout, because this assay has produced multiple assay endpoints where this one serves a reporter gene function. To generalize the intended target to other relatable targets, this assay endpoint is annotated to the nuclear receptor intended target family, where the subfamily is non-steroidal.\nHuman liver HepG2 cells are transiently transfected with multiple reporter transcription units (MRTUs) in 6-well plates using FuGene 6 reagent (Roche; 3 ml FuGene/1 mg DNA). The MRTU constructs are regulated by a cis-regulating element (promoter). Each RTU expresses a GAL4-UAS that regulates the transcription of a nearby target reporter gene sequence. A major difference between the CIS and TRANS system is that in CIS activities of endogenous TFs are measured, whereas the TRANS assay evaluates changes in activities of exogenous, chimeric NR-Gal4 proteins. […] At the end of 24 hour incubation, total RNA was isolated using TriZol reagent (Invitrogen). The isolated RNA is then reverse-transcribed using oligo(dT) primer and Mo-MLV reverse transcriptase (Invitrogen) with DNAse I (Ambion) treatment for 30 min. The one-tenth of the produced cDNA was amplified by PCR using Taq DNA polymerase (Invitrogen) and two reporter sequence-specific primers. The PCR products were fluorescently labeled by primer extension with 6-arboxyfluorescein (6-FAM) 5'-labeled reporter sequence-specific primer (2 min at 95 C, 20 s at 68 C and 10 min at 72 C) and these products were digested with 5U of HpaI (New England Biolabs) for 2h at 37 C. The fragments were purified using Qiaquick PCR columns (Qiagen), analyzed on an ABI 3130xL genetic analyzer (Applied Biosystems) with peak positions identified by using a set of X-rhodamine (ROX)-labeled MapMarker1000 molecular weight standards (BioVentures). The raw capillary electrophoresis data was processed using Attagraph software (Attagene)."}
{"smiles": "[Cl][Sn]([c]1ccccc1)([c]1ccccc1)[c]1ccccc1", "outcome": "inactive"}
{"smiles": "O=P(Oc1ccccc1)(Oc1ccccc1)Oc1ccccc1", "AC50": "13.2 µM (active)"}
{"smiles": "O=S(=O)(O)C(F)(F)C(F)(F)C(F)(F)C(F)(F)C(F)(F)C(F)(F)F", "outcome": "inactive"}
{"smiles": "CCCCOCN(C(=O)CCl)c1c(CC)cccc1CC", "outcome": "inactive"}
{"smiles": "O=C(O)C(F)(F)C(F)(F)C(F)(F)C(F)(F)C(F)(F)C(F)(F)C(F)(F)F", "outcome": "inactive"}
